# Laboratory results reported in PubChem BioAssay AID1053115 (Broad Institute, 2014).
# Measured potencies and affinities stand elsewhere. The source made the active and inactive calls.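 How the source made its calls: active means cytotoxic compounds whose fitted half-maximal concentration is at most twice the top valid tested dose; inconclusive means flat curve showing 30 to 70% signal loss, or poor fit; inactive means the rest.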
# Assay: viability loss in A549 lung cells – cell-based, 24 h, CellTiter-Glo luminescence, cherry-picks, cytotoxicity control, dose response (AID 1053115)
# Settings: CellTiter-Glo ATP luminescence; series mostly up to 30 µM; activity change, negative = cytotoxicity: at the top concentration
row,SMILES,"activity change, negative = cytotoxicity"
1,COc1ccccc1CN1CC[C@@H]2[C@@H](CO)Nc3ccc(-c4ccc(C(=O)N(C)C)cc4)cc3[C@@H]21,1.95% (inactive)
2,COc1ccccc1CN1CC[C@@H]2[C@H]1c1cc(-c3ccc(C(=O)N(C)C)cc3)ccc1N[C@@H]2CO,0.92% (inactive)
3,C[C@H](O)C#Cc1ccc2c(c1)O[C@@H](CN(C)Cc1ccccc1)[C@@H](C)CN([C@H](C)CO)S2(=O)=O,-7.4% (inactive)
4,C[C@H](O)C#Cc1ccc2c(c1)O[C@H](CN(C)Cc1ccc(-c3ccccc3)cc1)[C@H](C)CN([C@H](C)CO)S2(=O)=O,-9.27% (inactive)
5,C[C@@H]1CN([C@H](C)CO)S(=O)(=O)c2ccc(C#C[C@@H](C)O)cc2O[C@H]1CN(C)Cc1ccccc1,-5.37% (inactive)
6,CN(C)C(=O)c1ccc(-c2cccc(-c3nc(C(=O)NC4CCCC4)cc4c3[C@H](CCO)N([S@@](=O)C(C)(C)C)C4)c2)cc1,-3.79% (inactive)
7,CN1c2ccc(C#Cc3cccnc3)cc2[C@H]2[C@H](CCN2C(=O)C2CCCCC2)[C@@H]1CO,5.27% (inactive)
8,C[C@H](O)C#Cc1ccc2c(c1)O[C@@H](CN(C)Cc1ccccc1)[C@@H](C)CN([C@@H](C)CO)S2(=O)=O,3.63% (inactive)
9,C[C@H](O)C#Cc1ccc2c(c1)O[C@H](CN(C)Cc1ccccc1)[C@@H](C)CN([C@H](C)CO)S2(=O)=O,14.5% (inactive)
10,CO[C@H]1CN(C)C(=O)c2ccc(NC(=O)c3ccc(F)cc3)cc2OC[C@H](C)N(C(=O)c2ccc(F)cc2)C[C@@H]1C,5.66% (inactive)
11,C[C@@H]1CN([C@H](C)CO)S(=O)(=O)c2ccc(C#C[C@@H](C)O)cc2O[C@@H]1CN(C)Cc1ccccc1,-5.16% (inactive)
12,C[C@H](CO)N1C[C@H](C)[C@@H](CN(C)S(=O)(=O)c2ccc(Cl)cc2)Oc2c(NS(=O)(=O)c3cn(C)cn3)cccc2C1=O,-6.4% (inactive)
13,C[C@@H](O)C#Cc1ccc2c(c1)O[C@H](CN(C)Cc1ccccc1)[C@@H](C)CN([C@@H](C)CO)S2(=O)=O,18.7% (inactive)
14,OC[C@H]1Nc2ccc(-c3cccc(F)c3)cc2[C@@H]2[C@H]1CCN2Cc1ccc(F)cc1,-15.4% (inactive)
15,C[C@H](CO)N1C[C@H](C)[C@@H](CN(C)Cc2ccccc2)Oc2cc(C#C[C@@H](C)O)ccc2S1(=O)=O,-11.4% (inactive)
16,CN1CCN(C(=O)c2cc3c(c(-c4cccc(C#CCC5CCCC5)c4)n2)[C@@H](CCO)N(S(=O)C(C)(C)C)C3)CC1 (some centres not stated),-2.55% (inactive)
17,CN1c2ccc(C#Cc3cccnc3)cc2[C@H]2[C@H](CCN2C(=O)C2CCC2)[C@@H]1CO,8.82% (inactive)
18,Cc1ccc(S(=O)(=O)N(C)C[C@H]2Oc3cc(C#Cc4ccncc4)ccc3S(=O)(=O)N([C@@H](C)CO)C[C@H]2C)cc1,-17.2% (inactive)
19,C[C@H](CO)N1C[C@H](C)[C@H](CN(C)Cc2ccccc2)Oc2cc(C#C[C@@H](C)O)ccc2S1(=O)=O,4.46% (inactive)
20,C[C@@H]1CN([C@@H](C)CO)C(=O)Cc2cc(NC(=O)C3CCCCC3)ccc2O[C@H]1CN(C)C(=O)Nc1ccccc1,10.5% (inactive)
21,N#Cc1ccc(-c2ccc3c(c2)[C@@H]2[C@@H](CCN2C(=O)C2CCCCC2)[C@@H](CO)N3)cc1,-14.1% (inactive)
22,C[C@@H]1CN([C@H](C)CO)C(=O)c2cccc(NC(=O)Nc3ccc(F)cc3)c2O[C@@H]1CN(C)S(=O)(=O)c1ccc(Cl)cc1,11.2% (inactive)
